In PubChem BioAssay AID620 (Sanford-Burnham Center for Chemical Genomics, 2007):
The campaign covered roughly 87,000 compounds. About 360 (0.41%) were called active. For the sample, actives were picked, then their nearest neighbours and some compounds at random. A number with no mark means an inactive call. Cut-off read from the data, not from the text of the source: active = cytotoxicity above about 50%; inactive = the rest.

Assay: HT1080 cell viability loss – fluorescence readout (AID 620);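 note: cells exposed to compound overnight then 4 h with Alamar Blue; 0% = vehicle DMSO and 100% = killing control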
Details: at 10 µM, active compounds read high

| SMILES | cytotoxicity |
| --- | --- |
| C[C@H]1CCC[C@@H](O)CCC/C=C/c2cc(O)cc(O)c2C(=O)O1 | 12.8% |
| C=CCn1c(O)c(C=NCCCOc2ccc(CC)cc2)c(=O)[nH]c1=S | -6.1% |
| O=C(CN1C2CCC1CC(O)(c1cccnc1)C2)Nc1ccc2c(c1)OCO2 (stereo not given) | 2.5% |
| CON(C)C(=O)Nc1ccc(Cl)cc1 | 1.8% |
| CC(C)CCP(=O)(O)c1ccccc1 | 0.8% |
| O=c1c2ccccc2[nH]c(=S)n1-c1ccc2c(c1)OCO2 | -0.8% |
| COc1ccc(C2C(C(=O)N3CCC4(CC3)OCCO4)c3cc(OC)c(OC)cc3C(=O)N2C)cc1 (stereo not given) | -12.7% |
| O=C1CC(N2CCC(n3c(=O)[nH]c4ccccc43)CC2)C(=O)N1Cc1ccccc1 (stereo not given) | 13.4% |
| CCOC(=O)c1c(C)n(CCN2CCN(C)CC2)c2ccc(OC)cc12 | 9.6% |
| O=c1[nH]c2ccccc2n1C1CCN(CCCC(c2ccc(F)cc2)c2ccc(F)cc2)CC1 | 91.3% (active) |
| COC(=O)C[C@]1(C(=O)OC)CN(C#N)N(c2ccc(Cl)cc2)C12c1ccccc1-c1ccccc12 | 93.9% (active) |
| COc1ccccc1N1C(=O)NC(=O)C(CCc2ccncc2)(CCc2ccncc2)C1=O | -6.4% |
| Cc1nc2c(=O)n(C)c(=O)nc-2n(C)n1 | 103% (active) |
| COC(=O)[C@@H]1[C@@H](C(=O)OC)C2(c3ccccc3-c3ccccc32)N(c2ccc(Cl)cc2)N1C#N | 2.6% |
| CCCCn1c(=O)c(C(=O)NCc2ccncc2)c(O)c2ccccc21 | 4.9% |
| COC(=O)C1CN(C#N)N(c2ccc(Cl)cc2)C12c1ccccc1-c1ccccc12 (stereo not given) | 84.3% (active) |
| COc1ccc(C2NCc3ccc4c(c3-n3cccc32)OCO4)cc1O (stereo not given) | 67.8% (active) |
| CCN(CC)c1ccc(N=Cc2c(O)n(-c3ccc(OC)cc3)c(=O)[nH]c2=O)cc1 | 0.4% |
| CC1=CC(=C2C(=O)NC(=S)NC2=O)C=C(C(F)(F)F)N1C | 1.5% |
| OC1(CN2CCOCC2)C2CC3CC(C2)CC1C3 (stereo not given) | -20.1% |

| SMILES | cytotoxicity |
| --- | --- |
| CCC(=NC1CC1)c1c(O)n(C2CCCCC2)c(=O)[nH]c1=O | 15.1% |
| c1cc2n(c1)-c1c(ccc3c1OCO3)CNC2c1ccc2c(c1)OCO2 (stereo not given) | 3.4% |
| O=C1CC(N2CCC(n3c(=O)[nH]c4ccccc43)CC2)C(=O)N1c1ccc(F)cc1 (stereo not given) | 2% |
| Cc1cccc(-n2c(O)c(C=NCCCN3CCOCC3)c(=O)[nH]c2=O)c1C | -0.3% |
| C[C@H]1CCCC(=O)CCC/C=C/c2cc(O)cc(O)c2C(=O)O1 | -0.7% |
| CCC(=NCCc1c[nH]c2ccccc12)c1c(O)n(C)c(=O)n(C)c1=O | 3.2% |
| COc1ccc(C2NCc3ccc4c(c3-n3cccc32)OCO4)cc1OC (stereo not given) | -2.8% |
| CCOC(=O)C1SC2(C(F)F)CC1(O)c1c(c(OC)c3occc3c1OC)O2 (stereo not given) | 5.2% |
| COc1ccc(CCNC(C)CCc2ccc(OC)cc2)cc1 (stereo not given) | -9.1% |
| CC(=O)c1cccc(NC2=NCC(C)S2)c1 (stereo not given) | 1.4% |
| CCC(=Nc1ccc2c(c1)CCC2)c1c(O)n(C2CCCCC2)c(=O)[nH]c1=O | -1.6% |
| CCOC(=O)C1C(=O)NC23CCCC2C1c1ccccc1O3 (stereo not given) | 13.5% |
| O=C(Nc1ccc(Cl)cc1)Nc1nccs1 | 61.1% (active) |
| COC(=O)CC1NC2CCCCC2NC1=O (stereo not given) | 3.2% |
| CC(=O)Nc1ccc(S(=O)(=O)NC(CC(=O)N2CCC3(CC2)OCCO3)C(C)C)cc1 (stereo not given) | 4.2% |
| CCOP(=O)(C#CC(C)(C)C)C(O)(c1ccccc1)C(F)(F)F (stereo not given) | 6.8% |
| C[C@H]1CCC/C=C/C2C[C@H](O)CC2[C@H](O)/C=C/C(=O)O1 (stereo not given in full) | 83.3% (active) |
| COc1cccc(OC)c1C1=NCC(=O)Nc2c1oc1ccc(Br)cc21 | 64.8% (active) |
| O=C1CN=C(c2ccccc2)c2oc3ccc(Br)cc3c2N1 | 8.1% |
| CCCN1CC(C)C(OC(C)=O)(c2ccccc2)CC1C (stereo not given) | 1.2% |
